Among the data in PubChem BioAssay are inhibition values, retold here.

Unmarked numbers belong to inactive results. Activity calls are given as the source filed them. Unless noted, no stated cut-off is given here; in the data, active means inhibition above about 25%; inactive means the rest.

For assay [1], the target named is Nuclear receptor coactivator 3 (Homo sapiens) (UniProt Q9Y6Q9). The assay is described as follows: SRC3 coactivator transcriptional activity inhibitors, confirmation, cell-based, luminescence, quadruplicate (AID 588792;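 active means mean inhibition over 43.08%, the solvent-only control mean plus 3 SD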;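 further: 0% = DMSO treated cells and 100% = gossypol at 36 µM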). As to conditions: HEK293 GAL4-SRC3 luciferase reporter, at 3.6 µM, hits give high values.
Nuclear receptor coactivator 3 (Homo sapiens), sequence (Q9Y6Q9 whole entry, looked up, the tested form may be a part): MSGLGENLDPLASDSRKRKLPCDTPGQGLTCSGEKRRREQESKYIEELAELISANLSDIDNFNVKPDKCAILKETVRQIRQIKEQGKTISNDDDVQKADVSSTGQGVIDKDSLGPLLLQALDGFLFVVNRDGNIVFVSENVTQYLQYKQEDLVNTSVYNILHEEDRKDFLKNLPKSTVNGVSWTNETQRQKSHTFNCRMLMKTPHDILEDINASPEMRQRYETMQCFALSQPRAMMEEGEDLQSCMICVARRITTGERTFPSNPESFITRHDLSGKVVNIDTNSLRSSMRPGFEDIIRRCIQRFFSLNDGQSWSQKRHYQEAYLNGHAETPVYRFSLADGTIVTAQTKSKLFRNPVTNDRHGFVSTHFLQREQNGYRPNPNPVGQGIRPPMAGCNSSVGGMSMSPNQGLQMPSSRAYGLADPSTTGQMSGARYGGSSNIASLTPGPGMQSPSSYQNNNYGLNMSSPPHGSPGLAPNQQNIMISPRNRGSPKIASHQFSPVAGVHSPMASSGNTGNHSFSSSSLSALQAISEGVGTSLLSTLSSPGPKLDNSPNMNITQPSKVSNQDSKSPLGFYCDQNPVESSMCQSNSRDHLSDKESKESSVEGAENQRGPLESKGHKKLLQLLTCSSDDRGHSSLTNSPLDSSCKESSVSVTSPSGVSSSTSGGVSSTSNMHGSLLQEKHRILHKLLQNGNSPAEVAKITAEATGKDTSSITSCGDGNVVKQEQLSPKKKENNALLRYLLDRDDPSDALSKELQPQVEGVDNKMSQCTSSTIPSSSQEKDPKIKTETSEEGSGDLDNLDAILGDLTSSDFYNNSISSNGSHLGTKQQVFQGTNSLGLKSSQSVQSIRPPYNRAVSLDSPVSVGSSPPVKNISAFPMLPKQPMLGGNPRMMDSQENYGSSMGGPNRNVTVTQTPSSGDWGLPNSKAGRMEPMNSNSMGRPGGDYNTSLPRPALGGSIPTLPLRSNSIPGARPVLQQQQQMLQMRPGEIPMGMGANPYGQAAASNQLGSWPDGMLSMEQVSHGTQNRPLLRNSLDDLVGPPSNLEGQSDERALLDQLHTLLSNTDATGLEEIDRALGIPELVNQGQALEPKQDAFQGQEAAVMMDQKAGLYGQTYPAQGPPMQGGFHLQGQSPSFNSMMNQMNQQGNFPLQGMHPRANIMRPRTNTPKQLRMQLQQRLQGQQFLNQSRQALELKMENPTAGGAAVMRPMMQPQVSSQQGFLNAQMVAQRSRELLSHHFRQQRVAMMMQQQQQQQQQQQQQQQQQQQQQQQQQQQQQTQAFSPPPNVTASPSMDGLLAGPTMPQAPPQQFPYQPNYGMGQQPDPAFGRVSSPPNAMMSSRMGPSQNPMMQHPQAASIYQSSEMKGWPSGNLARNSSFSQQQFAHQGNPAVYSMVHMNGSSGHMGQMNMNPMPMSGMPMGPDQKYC
Assay [2] has as its system transactivating tegument protein VP16 (Human herpesvirus 1), Gal4-VP16 luciferase reporter. Put plainly: VP16 transactivation inhibitors, counter-screen for SRC3 inhibitor project, cell-based, luminescence, high throughput (AID 588794; in the data active means inhibition above about 30%). As to conditions: mammalian cells, VP16-driven luciferase reporter luminescence; at 3.6 µM; hits give high values.
Assay [3] addresses Nuclear receptor coactivator 1 (Homo sapiens) (UniProt Q15788). Put plainly: SRC1 coactivator transcriptional activity inhibitors, confirmation, cell-based, luminescence, quadruplicate (AID 588820;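 active means mean inhibition above 46.68%, the untreated control wells mean plus 3 SD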;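 further: 0% = DMSO wells and 100% = gossypol 36 µM treated wells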). As to conditions: HEK293 GAL4-SRC1 luciferase reporter, at 3.6 µM, hits give high values.
Assay [4] is described as follows: VP16 transactivation inhibitors, counter-screen for SRC1 inhibitor project, cell-based, luminescence, high throughput (AID 588824). To be noted: cell-based VP16 transactivation luciferase luminescence; at 3.6 µM; hits give high values.

Nuclear receptor coactivator 1 (Homo sapiens), sequence (Q15788 whole entry, looked up, the tested form may be a part): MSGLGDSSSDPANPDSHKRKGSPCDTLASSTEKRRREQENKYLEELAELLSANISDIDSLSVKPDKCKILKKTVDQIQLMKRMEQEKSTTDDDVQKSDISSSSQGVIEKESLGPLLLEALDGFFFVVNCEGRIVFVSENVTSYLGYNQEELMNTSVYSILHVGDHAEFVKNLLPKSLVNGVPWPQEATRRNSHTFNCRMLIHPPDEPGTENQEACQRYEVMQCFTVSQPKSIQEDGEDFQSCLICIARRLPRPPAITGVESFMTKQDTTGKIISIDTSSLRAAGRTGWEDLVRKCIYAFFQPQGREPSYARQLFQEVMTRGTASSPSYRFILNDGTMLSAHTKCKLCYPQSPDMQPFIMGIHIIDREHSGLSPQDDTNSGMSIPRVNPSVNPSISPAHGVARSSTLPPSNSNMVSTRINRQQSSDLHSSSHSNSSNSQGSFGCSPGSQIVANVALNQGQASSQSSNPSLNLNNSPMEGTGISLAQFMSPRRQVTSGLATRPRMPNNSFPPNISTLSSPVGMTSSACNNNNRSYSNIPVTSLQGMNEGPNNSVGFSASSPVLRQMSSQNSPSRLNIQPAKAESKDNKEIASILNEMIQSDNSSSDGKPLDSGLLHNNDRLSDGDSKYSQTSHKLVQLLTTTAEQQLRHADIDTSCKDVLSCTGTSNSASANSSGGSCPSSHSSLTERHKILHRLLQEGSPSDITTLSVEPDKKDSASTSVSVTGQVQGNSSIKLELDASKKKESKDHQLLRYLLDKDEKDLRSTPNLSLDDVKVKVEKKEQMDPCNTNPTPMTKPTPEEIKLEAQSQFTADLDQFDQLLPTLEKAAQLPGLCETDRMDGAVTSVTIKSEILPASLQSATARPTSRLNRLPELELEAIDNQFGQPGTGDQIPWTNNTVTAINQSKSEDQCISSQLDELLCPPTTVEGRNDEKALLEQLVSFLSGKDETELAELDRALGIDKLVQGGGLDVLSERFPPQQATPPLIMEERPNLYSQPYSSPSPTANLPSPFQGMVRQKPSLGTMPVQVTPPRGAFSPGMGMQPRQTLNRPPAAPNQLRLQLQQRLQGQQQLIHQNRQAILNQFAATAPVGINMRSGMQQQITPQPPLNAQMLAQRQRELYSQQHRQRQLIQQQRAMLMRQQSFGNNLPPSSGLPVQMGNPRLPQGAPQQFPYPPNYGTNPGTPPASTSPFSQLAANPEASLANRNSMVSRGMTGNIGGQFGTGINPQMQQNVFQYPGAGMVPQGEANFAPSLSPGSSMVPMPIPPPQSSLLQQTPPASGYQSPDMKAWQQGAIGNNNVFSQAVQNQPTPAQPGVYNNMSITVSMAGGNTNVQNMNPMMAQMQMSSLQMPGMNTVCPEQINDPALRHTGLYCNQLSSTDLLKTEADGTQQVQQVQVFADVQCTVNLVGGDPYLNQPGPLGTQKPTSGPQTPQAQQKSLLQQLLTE

`NC(=S)NN=Cc1nccc2c(N)cccc12`: the inhibition in assay [1] is 72.3% (active); in assay [2] it was 17.2%; in assay [3], 47.8% (active); in assay [4], 8.49%.
In the same order, the values of `CCN(CC)S(=O)(=O)c1cccc(NC(=O)COC(=O)c2[nH]c(C)c(C(C)=O)c2C)c1` are 20%, 42.5% (active), 6.19% and 42.8% (active).
Consider `COc1ccc(OC)c(/C=C/c2ccnc3ccccc23)c1`, for which the inhibition in assay [1] was 19.1%; in assay [2], 54.2% (active); in assay [3] it was 34.5%; in assay [4], 53.7% (active).
In the same order, the values of `Fc1ccc(NC(=S)NNc2ncc(C(F)(F)F)cc2Cl)c(F)c1` are 4.99%, 23%, 15.9% and 29.1% (active).
In the same order, the values of `N#CC(c1ccc(Cl)cc1)c1ccc2c(C(F)(F)F)cc(C(F)(F)F)nc2n1` (stereo not given) are 62% (active), 85.7% (active), 32% and 83.3% (active).
For the compound `CN(C)CC(C(=O)c1ccccc1)c1ccccc1` (stereo not given), the inhibition was 38.8% in assay [1], 46.8% (active) in assay [2], 32% in assay [3] and 41.8% (active) in assay [4].
On the same counts, the results for `CC(C)(C)n1ncc2c(=O)n(CC(=O)OCc3ccccc3)cnc21` are 31.6%, 17%, -21.8% and -23.3%.
On the same counts, the results for `CCOC(=O)c1c(C)n(C)c2ccc(OC)c(NC(=O)c3cccs3)c12` are 22.9%, 35.7% (active), 41.6% and 44.5% (active).
With `C=CC[n+]1ccc(/C=C2\C=Cc3cc(C)ccc3N2CC)c2ccccc21`, the inhibition was 79.4% (active) in assay [1], 86% (active) in assay [2], 63.8% (active) in assay [3] and 86.7% (active) in assay [4].
Turning to `C/C(=N\NC(=O)c1nnn(-c2nonc2N)c1-c1ccccc1)c1ccccc1O`, the inhibition in assay [1] was 49.2% (active); in assay [2], 44.6% (active); in assay [3], 60.8% (active); in assay [4] it was 40.6% (active).
As for `CCOc1cc(C(N)=O)cc(Br)c1OCC`, the inhibition in assay [1] is 37.3%; in assay [2], 22.4%; in assay [3], 43.4%; in assay [4], 21.6%.
In the same order, the values of `COc1ccc(CN(C)C(=O)c2ccc(OCC(=O)Nc3cccc(C(F)(F)F)c3)c(OC)c2)cc1` are 4.69%, 24.7%, 2.4% and 20.5%.
In the same order, the values of `Cc1ccc(S(=O)(=O)N2CCN(S(C)(=O)=O)CC2)cc1` are 24.1%, 19.9%, -0.28% and 6.89%.
In the same order, the values of `Cc1ccc(C)c(NC(=O)c2ccccc2NS(=O)(=O)c2cc([N+](=O)[O-])ccc2C)c1` are 20.5%, 25.5%, 21% and 22%.
In the case of `O=C(/C=C/c1ccc(Cl)cc1)NC(=S)Nc1ccc(NC(=O)c2ccco2)cc1`, the inhibition in assay [1] is 29.7%; in assay [2] it was 63.8% (active); in assay [3], 45.1%; in assay [4] it was 65% (active).
On the same counts, the results for `Cc1c2ccncc2cc2c1[nH]c1ccccc12` are 48.7% (active), 33.5% (active), 48.4% (active) and 19.9%.
On the same counts, the results for `Cc1ccc(NC(=O)CCC(=O)N/N=C/c2ccc(O)cc2O)cc1` are 7.69%, 7.07%, 20.4% and 15.4%.
On to `O=C(Nc1cccc(Cl)c1)Nc1nnc(-c2ccncc2)s1`, for which the inhibition in assay [1] is 40.1%; in assay [2] it was 31.9% (active); in assay [3], 28.5%; in assay [4] it was 23.7%.
In the same order, the values of `CC(C)(C)c1nnc(N/N=C/c2ccccc2O)n(N)c1=O` are 80.1% (active), 76.7% (active), 74.4% (active) and 76.2% (active).
In the same order, the values of `O=C(COc1ccccc1O)NNc1ccccc1` are 11.6%, 24%, -12.2% and 29.2% (active).
On the same counts, the results for `CC(O)CC(C(=O)NNc1ccccc1)C(=O)NNc1ccccc1` (stereo not given) are 10.1%, 16%, -6.15% and 13.1%.
Turning to `CCN(CC)c1ncnc2ccc(Br)cc12`, the inhibition in assay [1] was 48.3% (active); in assay [2], 31.9% (active); in assay [3] it was 45.9%; in assay [4], 36% (active).
For `CC(C)n1cnc2c(NCc3ccccc3)cc(N[C@H](C)CO)cc21`, the inhibition is 16.4% in assay [1], 87.3% (active) in assay [2], 35.6% in assay [3] and 8.74% in assay [4].
In the same order, the values of `CC(C)(C)c1cc[n+](C2=C([O-])c3ccccc3C(=O)/C2=N\S(=O)(=O)c2cccs2)cc1` are 9.53%, 9.97%, -0.27% and 7.69%.
Take `Cc1ccc(-c2n[nH]c(=S)n2/N=C/c2ccncc2)cc1`: the inhibition was 26% in assay [1], 19.3% in assay [2], 37.6% in assay [3] and 28.7% (active) in assay [4].
